# Results from PubChem BioAssay (NCATS).
# Results filed as inconclusive are left out. Values without a mark were called inactive. Calls of active or inactive are those of the source. Calls come from the whole dose curve; as a rule, active = well fitted inhibition curve with a large enough effect; inconclusive = small, poorly fitted or top-dose-only effect; inactive = flat fitted curve, though single readings scatter.
# Test system: TAB165
# Assay: qHTS profiling for inhibitors of Plasmodium falciparum proliferation (AID 504749); note: nearly all actives have a fitted effect of over 60% in size;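 for activity, negative = inhibition: 0% = DMSO vehicle and full inhibition = artemisinin control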
# Details: P. falciparum in erythrocytes, SYBR Green DNA, 72 h; series mostly up to 28.7 µM; activity, negative = inhibition: at the top concentration
# Outline: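 SYBR Green fluorescence (ex 485 nm, em 535 nm) reports parasite DNA after 72 h compound exposure of infected red cells at 0.3% parasitemia, 2.5% hematocrit; signal normalized to 0.29 uM artemisinin and vehicle wells.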
# Potency is the fitted concentration of half-maximal effect.
SMILES,Potency,"activity, negative = inhibition"
COCCOC(=O)C1=C(C)NC(C)=C(C(=O)OC(C)C)C1c1cccc([N+](=O)[O-])c1 (stereo not drawn),10 µM (active),
Cc1nc2sccn2c(=O)c1CCN1CCC(=C(c2ccc(F)cc2)c2ccc(F)cc2)CC1,12.6 µM (active),
CNCCC(Oc1ccccc1OC)c1ccccc1 (stereo not drawn),11.2 µM (active),
CNC1(C)C2CCC(C2)C1(C)C (stereo not drawn),,0.884%
c1cc(CN2CCCCC2)cc(OCCCNc2nc3ccccc3s2)c1,3.98 µM (active),
COc1ccc(CN(CCN(C)C)c2ccccn2)cc1,,-22.4%
CC(=O)[C@]1(O)Cc2c(O)c3c(c(O)c2[C@@H](O[C@H]2C[C@H](N)[C@H](O)[C@H](C)O2)C1)C(=O)c1ccccc1C3=O,3.16 µM (active),
COCCCC/C(=N\OCCN)c1ccc(C(F)(F)F)cc1,7.94 µM (active),
C=CCc1ccccc1OCC(O)CNC(C)C (stereo not drawn),10 µM (active),
Fc1ccc(C(c2ccc(F)cc2)N2CCN(C/C=C/c3ccccc3)CC2)cc1,11.2 µM (active),
CCCCCCCC/C=C\CCCCCCCC(=O)NCc1ccc(O)c(OC)c1,8.91 µM (active),
CC(C)(C)c1ccc(C(=O)CCCN2CCC(OC(c3ccccc3)c3ccccc3)CC2)cc1,7.94 µM (active),
CN(C)CCCN1c2ccccc2Sc2ccc(C(F)(F)F)cc21,12.6 µM (active),
CCN(CC)CCNC(=O)c1cc(S(C)(=O)=O)ccc1OC,,6.55% [at 12.8 µM]
CC1=C(C)C(=O)C(CCCCC#CCCCC#CCO)=C(C)C1=O,5.01 µM (active),
CCCN1C[C@H](CSC)C[C@@H]2c3cccc4[nH]cc(c34)C[C@H]21,14.1 µM (active),
CCOC(=O)C1=C(C)NC(C)=C(C(=O)OC)C1c1cccc([N+](=O)[O-])c1 (stereo not drawn),10 µM (active),
NC(=Nc1ccccc1)Nc1ccccc1,,-23%
O=C1NCN(c2ccccc2)C12CCN(CCCC(c1ccc(F)cc1)c1ccc(F)cc1)CC2,3.55 µM (active),
OC(CCN1CCCCC1)(c1ccccc1)C1CCCCC1 (stereo not drawn),,-35.6%
COc1cc(C(=O)OCCCN2CCCN(CCCOC(=O)c3cc(OC)c(OC)c(OC)c3)CC2)cc(OC)c1OC,8.91 µM (active),
O=C1CC2(CCCC2)CC(=O)N1CCCCN1CCN(c2ncccn2)CC1,,-1.02%
O=C(CCCN1CCC(O)(c2cccc(C(F)(F)F)c2)CC1)c1ccc(F)cc1,7.94 µM (active),
